This passage reports binding signal results from article PMC7862700, “An all-to-all approach to the identification of sequence-specific readers for epigenetic DNA modifications on cytosine”.

Holding throughout (assay): DAPPL (digital affinity profiling via proximity ligation, sequencing); 10 mM Tris-HCl pH 7.5, 50 mM NaCl, 1 mM DTT, 4% glycerol, room temperature, 30 min; GST-TFs on glutathione beads, 16-mer random dsDNA library, 0.1% formaldehyde crosslink after washing; high values mean tight binding
One assay has as its target T1, FEV (Homo sapiens, UniProt Q99581 1-238).
T1 sequence: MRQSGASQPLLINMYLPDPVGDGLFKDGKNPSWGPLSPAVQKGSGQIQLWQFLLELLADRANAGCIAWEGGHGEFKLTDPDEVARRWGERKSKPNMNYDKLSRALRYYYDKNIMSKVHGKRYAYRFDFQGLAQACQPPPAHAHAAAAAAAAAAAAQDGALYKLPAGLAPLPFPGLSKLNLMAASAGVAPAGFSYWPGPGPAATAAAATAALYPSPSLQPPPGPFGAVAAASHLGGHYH
The note with it: protein: recombinant; tags: N-terminal GST; dsDNA, one strand shown. The gist of the method:
(§1)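 Human transcription factors fused to GST were expressed in yeast, captured on glutathione beads, given DNA barcodes and pooled with a GST-only negative control. Pools were incubated with 200 nmole of a 16-mer random double-stranded DNA library in Tris/NaCl/DTT/glycerol buffer at room temperature for 30 min. They were then washed, crosslinked with 0.1% formaldehyde, proximity-ligated (BsaI/T4 ligase, 1 h, 37 °C), PCR-amplified and sequenced on an Illumina NextSeq500. Binding signal is each 6-mer's read frequency for a factor divided by its frequency for the GST control.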

The target in another assay is ETV5 (Homo sapiens, UniProt P41161 1-510). The note with it: protein: recombinant; tags: N-terminal GST; dsDNA, one strand shown. Summed up:
as §1

For the next assay, the target named is HSF1 (Homo sapiens, UniProt Q00613 1-529). As to conditions: protein: recombinant; tags: N-terminal GST; chain copies: 3; dsDNA, one strand shown. Summed up:
as §1

For another assay, the target named is T2, SPIC (Homo sapiens, UniProt Q8N5J4 1-248).
T2 sequence: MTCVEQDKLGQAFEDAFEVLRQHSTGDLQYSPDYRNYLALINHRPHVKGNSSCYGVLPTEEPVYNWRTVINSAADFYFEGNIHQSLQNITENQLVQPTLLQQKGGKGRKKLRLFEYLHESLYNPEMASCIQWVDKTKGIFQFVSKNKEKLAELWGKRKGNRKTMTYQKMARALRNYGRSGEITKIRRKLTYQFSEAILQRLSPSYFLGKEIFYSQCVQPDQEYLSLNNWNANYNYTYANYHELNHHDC
The note with it: protein: recombinant; tags: N-terminal GST; dsDNA, one strand shown. Summed up:
as §1

The next assay deals with ELF4 (Homo sapiens, UniProt Q99607 1-663). The note with it: protein: recombinant; tags: N-terminal GST; dsDNA, one strand shown. Summed up:
as §1

The next assay addresses T3, ELK4 (Homo sapiens, UniProt P28324-2 1-405).
T3 sequence: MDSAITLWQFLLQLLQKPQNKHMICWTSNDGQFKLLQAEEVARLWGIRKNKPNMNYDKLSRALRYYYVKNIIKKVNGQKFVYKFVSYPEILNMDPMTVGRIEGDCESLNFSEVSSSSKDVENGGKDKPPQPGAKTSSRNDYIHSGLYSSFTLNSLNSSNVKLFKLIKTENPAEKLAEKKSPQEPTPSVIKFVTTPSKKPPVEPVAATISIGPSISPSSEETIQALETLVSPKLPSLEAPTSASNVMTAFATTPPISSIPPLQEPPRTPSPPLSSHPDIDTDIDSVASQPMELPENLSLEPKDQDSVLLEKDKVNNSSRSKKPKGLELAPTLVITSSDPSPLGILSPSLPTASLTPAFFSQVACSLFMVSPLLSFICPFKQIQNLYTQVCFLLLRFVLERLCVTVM
As to conditions: protein: recombinant; tags: N-terminal GST; dsDNA, one strand shown. Summed up:
as §1

The next assay concerns the target T4, ETV2 (Homo sapiens, UniProt O00321 1-342).
T4 sequence: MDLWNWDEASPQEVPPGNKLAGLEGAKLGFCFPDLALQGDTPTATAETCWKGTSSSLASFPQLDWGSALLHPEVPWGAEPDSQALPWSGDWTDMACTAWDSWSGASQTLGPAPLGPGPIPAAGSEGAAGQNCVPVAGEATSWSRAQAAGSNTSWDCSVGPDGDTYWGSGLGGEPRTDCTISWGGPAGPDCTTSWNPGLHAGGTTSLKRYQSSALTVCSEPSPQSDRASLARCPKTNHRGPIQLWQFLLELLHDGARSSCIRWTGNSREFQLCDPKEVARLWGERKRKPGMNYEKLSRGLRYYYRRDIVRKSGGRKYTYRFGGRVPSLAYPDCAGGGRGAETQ
As to conditions: protein: recombinant; tags: N-terminal GST; dsDNA, one strand shown. Summed up:
as §1

In the next assay the target is T5, ELF3 (Homo sapiens, UniProt P78545 1-371).
T5 sequence: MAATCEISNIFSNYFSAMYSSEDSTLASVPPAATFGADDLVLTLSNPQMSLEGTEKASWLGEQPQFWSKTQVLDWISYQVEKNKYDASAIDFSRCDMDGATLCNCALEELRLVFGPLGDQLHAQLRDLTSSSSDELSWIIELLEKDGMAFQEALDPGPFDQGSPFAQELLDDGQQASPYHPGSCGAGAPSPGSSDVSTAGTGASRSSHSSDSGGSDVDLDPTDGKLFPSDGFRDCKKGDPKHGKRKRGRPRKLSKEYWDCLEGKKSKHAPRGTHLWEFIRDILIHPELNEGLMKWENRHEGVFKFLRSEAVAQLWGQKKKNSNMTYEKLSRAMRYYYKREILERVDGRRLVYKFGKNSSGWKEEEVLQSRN
The note with it: protein: recombinant; tags: N-terminal GST; dsDNA, one strand shown. The gist of the method:
as §1

The next assay addresses CRX (Homo sapiens, UniProt O43186 1-299). The note with it: protein: recombinant; tags: N-terminal GST; dsDNA, one strand shown. The gist of the method: as §1
A further assay addresses ETV1 (Homo sapiens, UniProt P50549 1-477). The note with it: protein: recombinant; tags: N-terminal GST; dsDNA, one strand shown. The gist of the method:
as §1

The target in a further assay is T6, ERF (Homo sapiens, UniProt P50548 1-548).
T6 sequence: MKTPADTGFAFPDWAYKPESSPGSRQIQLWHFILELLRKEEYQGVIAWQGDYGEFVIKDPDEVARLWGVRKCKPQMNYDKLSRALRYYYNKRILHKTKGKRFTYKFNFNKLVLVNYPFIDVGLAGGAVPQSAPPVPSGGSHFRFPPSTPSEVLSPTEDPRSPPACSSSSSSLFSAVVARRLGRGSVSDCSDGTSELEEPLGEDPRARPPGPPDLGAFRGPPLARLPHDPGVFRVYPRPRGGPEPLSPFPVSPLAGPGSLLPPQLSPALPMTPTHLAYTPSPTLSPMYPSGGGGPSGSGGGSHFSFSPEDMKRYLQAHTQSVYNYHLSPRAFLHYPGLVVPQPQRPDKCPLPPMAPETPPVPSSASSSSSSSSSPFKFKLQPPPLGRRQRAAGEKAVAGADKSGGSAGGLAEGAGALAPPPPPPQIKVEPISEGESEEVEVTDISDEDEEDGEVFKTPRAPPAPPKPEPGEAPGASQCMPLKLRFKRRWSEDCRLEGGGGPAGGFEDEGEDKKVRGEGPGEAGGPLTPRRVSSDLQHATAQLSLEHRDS
The note with it: protein: recombinant; tags: N-terminal GST; dsDNA, one strand shown. The gist of the method: as §1

The next assay concerns the target T7, ETV3L (Homo sapiens, UniProt Q6ZN32 1-361).
T7 sequence: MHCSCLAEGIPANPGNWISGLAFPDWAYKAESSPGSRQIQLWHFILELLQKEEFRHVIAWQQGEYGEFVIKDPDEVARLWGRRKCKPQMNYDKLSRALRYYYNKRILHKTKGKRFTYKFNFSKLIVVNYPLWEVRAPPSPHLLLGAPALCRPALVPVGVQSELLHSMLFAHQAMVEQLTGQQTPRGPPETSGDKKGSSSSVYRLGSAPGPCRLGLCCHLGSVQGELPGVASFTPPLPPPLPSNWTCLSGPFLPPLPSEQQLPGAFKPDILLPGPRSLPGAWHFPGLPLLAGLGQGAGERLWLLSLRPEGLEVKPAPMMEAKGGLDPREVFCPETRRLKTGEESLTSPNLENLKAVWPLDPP
The note with it: protein: recombinant; tags: N-terminal GST; dsDNA, one strand shown. Summed up: as §1

The next assay concerns the target T8, ETS2 (Homo sapiens, UniProt P15036 1-469).
T8 sequence: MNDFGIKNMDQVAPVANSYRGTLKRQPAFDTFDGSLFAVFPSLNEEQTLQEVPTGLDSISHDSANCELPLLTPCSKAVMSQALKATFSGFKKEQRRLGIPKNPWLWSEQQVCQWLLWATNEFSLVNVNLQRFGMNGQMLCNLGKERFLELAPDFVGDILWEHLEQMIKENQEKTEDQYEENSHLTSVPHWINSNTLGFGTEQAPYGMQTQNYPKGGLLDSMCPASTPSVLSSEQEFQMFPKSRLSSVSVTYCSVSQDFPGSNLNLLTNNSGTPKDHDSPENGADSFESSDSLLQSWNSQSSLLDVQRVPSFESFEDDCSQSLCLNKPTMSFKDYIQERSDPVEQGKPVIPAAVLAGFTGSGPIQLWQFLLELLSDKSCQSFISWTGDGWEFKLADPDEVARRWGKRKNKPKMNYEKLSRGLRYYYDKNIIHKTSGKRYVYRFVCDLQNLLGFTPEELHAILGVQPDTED
As to conditions: protein: recombinant; tags: N-terminal GST; dsDNA, one strand shown. Summed up: as §1

The target in another assay is T9, SPDEF (Homo sapiens, UniProt O95238 1-335).
T9 sequence: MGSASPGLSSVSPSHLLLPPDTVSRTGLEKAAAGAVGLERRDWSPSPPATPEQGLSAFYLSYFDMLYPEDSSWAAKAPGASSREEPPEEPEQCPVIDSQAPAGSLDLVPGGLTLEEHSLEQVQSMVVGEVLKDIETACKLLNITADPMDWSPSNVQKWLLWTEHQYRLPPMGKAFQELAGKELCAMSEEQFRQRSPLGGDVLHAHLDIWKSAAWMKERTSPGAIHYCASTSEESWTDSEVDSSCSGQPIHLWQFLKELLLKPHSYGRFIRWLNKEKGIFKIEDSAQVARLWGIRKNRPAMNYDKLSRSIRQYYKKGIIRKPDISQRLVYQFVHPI
As to conditions: protein: recombinant; tags: N-terminal GST; dsDNA, one strand shown. Summed up:
as §1

The target of a further assay is T10, ETV7 (Homo sapiens, UniProt Q9Y603 1-341).
T10 sequence: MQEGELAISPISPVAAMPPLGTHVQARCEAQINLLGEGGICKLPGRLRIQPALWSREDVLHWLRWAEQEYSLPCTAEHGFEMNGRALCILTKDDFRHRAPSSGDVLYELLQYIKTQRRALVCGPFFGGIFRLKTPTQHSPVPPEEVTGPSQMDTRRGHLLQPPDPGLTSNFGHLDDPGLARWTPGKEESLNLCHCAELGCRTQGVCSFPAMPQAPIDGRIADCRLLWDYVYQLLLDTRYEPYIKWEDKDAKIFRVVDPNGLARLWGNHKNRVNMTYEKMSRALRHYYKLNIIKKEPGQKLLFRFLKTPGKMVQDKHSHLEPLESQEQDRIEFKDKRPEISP
The note with it: protein: recombinant; tags: N-terminal GST; dsDNA, one strand shown. The gist of the method: as §1

The next assay has as its target T11, ELF5 (Homo sapiens, UniProt Q9UKW6-2 1-255).
T11 sequence: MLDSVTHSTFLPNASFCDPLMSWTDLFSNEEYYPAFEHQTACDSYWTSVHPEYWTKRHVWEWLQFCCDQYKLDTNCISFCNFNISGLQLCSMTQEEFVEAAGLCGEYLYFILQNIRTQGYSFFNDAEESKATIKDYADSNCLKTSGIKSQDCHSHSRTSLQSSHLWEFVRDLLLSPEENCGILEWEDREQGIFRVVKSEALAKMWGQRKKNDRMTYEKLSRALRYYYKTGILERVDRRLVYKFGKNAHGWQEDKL
As to conditions: protein: recombinant; tags: N-terminal GST; dsDNA, one strand shown. Summed up: as §1

In the next assay the target is T12, ETV3 (Homo sapiens, UniProt P41162-2 1-143).
T12 sequence: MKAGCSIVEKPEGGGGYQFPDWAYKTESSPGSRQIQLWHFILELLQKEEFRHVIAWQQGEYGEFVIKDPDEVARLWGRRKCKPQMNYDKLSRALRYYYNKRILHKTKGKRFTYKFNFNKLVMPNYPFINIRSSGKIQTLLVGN
As to conditions: protein: recombinant; tags: N-terminal GST; dsDNA, one strand shown. Summed up: as §1

Another assay deals with ETV6 (Homo sapiens, UniProt P41212 1-452). The note with it: protein: recombinant; tags: N-terminal GST; dsDNA, one strand shown. The gist of the method:
as §1

Chain of ETV6 (P41212 whole entry): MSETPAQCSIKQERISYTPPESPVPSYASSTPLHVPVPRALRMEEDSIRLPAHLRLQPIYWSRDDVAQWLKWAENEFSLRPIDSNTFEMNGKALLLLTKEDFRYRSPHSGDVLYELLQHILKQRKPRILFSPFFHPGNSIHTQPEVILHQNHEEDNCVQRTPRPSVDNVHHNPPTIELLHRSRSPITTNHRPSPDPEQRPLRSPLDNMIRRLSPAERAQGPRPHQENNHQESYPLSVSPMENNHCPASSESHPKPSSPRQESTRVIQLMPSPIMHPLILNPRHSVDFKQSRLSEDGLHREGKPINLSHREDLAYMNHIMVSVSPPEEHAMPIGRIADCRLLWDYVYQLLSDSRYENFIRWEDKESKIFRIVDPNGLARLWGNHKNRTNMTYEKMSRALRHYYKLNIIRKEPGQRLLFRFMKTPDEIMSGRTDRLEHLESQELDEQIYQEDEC
Chain of ELF4 (Q99607 whole entry): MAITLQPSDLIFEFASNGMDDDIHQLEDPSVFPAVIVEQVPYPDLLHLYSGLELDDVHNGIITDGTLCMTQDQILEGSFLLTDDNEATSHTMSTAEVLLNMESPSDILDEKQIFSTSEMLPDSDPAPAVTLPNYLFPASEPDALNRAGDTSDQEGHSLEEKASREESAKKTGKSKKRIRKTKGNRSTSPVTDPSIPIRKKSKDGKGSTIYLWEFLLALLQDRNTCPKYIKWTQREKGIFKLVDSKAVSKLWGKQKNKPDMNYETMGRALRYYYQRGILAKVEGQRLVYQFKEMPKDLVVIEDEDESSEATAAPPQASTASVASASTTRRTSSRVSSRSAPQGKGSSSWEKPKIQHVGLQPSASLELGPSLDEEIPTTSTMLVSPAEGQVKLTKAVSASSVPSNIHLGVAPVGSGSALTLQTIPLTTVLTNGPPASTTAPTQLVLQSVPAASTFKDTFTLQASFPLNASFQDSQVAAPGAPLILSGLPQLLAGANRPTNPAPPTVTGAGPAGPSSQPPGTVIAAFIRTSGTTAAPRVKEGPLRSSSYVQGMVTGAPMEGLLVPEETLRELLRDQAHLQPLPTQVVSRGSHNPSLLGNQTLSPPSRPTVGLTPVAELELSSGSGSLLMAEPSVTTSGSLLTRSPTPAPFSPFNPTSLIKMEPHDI
Chain of ETV5 (P41161 whole entry): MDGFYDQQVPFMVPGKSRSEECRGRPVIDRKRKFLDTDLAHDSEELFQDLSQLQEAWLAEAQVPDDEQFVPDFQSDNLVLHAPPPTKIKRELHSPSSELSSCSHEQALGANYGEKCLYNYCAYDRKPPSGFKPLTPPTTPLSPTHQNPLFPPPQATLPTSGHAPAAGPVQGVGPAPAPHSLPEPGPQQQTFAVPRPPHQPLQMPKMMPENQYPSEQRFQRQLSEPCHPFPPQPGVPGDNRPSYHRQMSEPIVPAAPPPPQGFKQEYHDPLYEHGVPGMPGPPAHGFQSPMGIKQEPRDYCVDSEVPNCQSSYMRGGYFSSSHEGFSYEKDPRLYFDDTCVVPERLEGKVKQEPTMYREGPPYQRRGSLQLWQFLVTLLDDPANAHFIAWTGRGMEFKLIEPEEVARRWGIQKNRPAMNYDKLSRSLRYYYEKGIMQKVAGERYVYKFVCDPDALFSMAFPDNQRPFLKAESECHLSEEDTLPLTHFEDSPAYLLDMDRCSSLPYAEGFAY
Chain of CRX (O43186 whole entry): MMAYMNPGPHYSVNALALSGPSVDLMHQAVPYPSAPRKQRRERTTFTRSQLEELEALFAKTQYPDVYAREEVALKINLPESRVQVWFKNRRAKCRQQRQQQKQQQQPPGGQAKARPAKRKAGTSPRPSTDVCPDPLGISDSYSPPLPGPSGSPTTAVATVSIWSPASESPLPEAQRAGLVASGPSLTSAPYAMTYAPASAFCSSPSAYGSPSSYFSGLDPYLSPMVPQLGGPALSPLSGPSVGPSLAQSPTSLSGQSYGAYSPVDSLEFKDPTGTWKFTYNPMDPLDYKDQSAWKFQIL
Chain of ETV1 (P50549 whole entry): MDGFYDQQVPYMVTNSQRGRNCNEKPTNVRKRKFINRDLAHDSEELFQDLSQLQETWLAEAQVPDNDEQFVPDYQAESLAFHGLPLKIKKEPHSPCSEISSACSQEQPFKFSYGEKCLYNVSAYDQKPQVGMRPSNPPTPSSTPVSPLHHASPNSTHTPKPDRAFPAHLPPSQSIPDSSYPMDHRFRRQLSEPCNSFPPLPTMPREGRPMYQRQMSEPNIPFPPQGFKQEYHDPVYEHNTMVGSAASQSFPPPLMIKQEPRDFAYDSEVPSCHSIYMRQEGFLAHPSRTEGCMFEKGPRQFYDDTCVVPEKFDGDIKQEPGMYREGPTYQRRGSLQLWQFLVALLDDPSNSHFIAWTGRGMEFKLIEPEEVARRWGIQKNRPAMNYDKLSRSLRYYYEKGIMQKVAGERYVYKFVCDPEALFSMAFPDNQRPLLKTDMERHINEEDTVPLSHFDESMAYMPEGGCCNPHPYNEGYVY
Chain of HSF1 (Q00613 whole entry): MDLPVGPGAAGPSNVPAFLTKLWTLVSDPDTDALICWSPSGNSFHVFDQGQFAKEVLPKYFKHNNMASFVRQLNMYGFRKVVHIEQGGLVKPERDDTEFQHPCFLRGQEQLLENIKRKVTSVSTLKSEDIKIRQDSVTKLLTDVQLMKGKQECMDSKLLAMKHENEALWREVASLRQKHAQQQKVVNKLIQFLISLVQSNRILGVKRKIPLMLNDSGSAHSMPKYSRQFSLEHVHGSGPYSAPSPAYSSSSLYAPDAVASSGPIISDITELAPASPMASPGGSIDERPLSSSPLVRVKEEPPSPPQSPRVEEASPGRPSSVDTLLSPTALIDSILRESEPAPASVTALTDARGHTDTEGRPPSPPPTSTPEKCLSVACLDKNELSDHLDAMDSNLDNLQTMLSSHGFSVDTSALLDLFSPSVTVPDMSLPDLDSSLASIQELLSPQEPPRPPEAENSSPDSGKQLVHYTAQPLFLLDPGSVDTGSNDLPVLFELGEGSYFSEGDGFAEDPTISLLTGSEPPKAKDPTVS

CCTGAT: the binding signal with FEV was 1.32 fold enrichment (6-mer frequency, TF over GST control); with ETV5, 1.49 fold enrichment (6-mer frequency, TF over GST control); in the assay with HSF1, 1.32 fold enrichment (6-mer frequency, TF over GST control); with SPIC, 1.42 fold enrichment (6-mer frequency, TF over GST control); with ELF4, 1.59 fold enrichment (6-mer frequency, TF over GST control); with ELK4, 1.5 fold enrichment (6-mer frequency, TF over GST control). Further, the binding signal with ETV2 was 1.55 fold enrichment (6-mer frequency, TF over GST control); with ELF3, 1.34 fold enrichment (6-mer frequency, TF over GST control); in the assay with CRX, 1.44 fold enrichment (6-mer frequency, TF over GST control); in the assay with ETV1, 1.46 fold enrichment (6-mer frequency, TF over GST control); with ERF, 1.5 fold enrichment (6-mer frequency, TF over GST control); in the assay with ETV3L it was 1.36 fold enrichment (6-mer frequency, TF over GST control). The binding signal is 1.46 fold enrichment (6-mer frequency, TF over GST control) in the assay with ETS2; 1.59 fold enrichment (6-mer frequency, TF over GST control) in the assay with SPDEF; 1.29 fold enrichment (6-mer frequency, TF over GST control) with ETV7; 1.64 fold enrichment (6-mer frequency, TF over GST control) with ELF5; 1.43 fold enrichment (6-mer frequency, TF over GST control) in the assay with ETV3; 1.41 fold enrichment (6-mer frequency, TF over GST control) in the assay with ETV6.
